Several values for one entry are separate records, joined by “and”; a condition that tells them apart may be missing. Equal entries are not always repeated. Results filed as inconclusive are left out. Activity calls are given as the source filed them. Calls follow the shape of the dose curve; as a rule, active = well fitted inhibition curve with a large enough effect; inconclusive = small, poorly fitted or top-dose-only effect; inactive = no such curve, though single readings can be large or run the other way.
Target: RecQ-like DNA helicase BLM (Homo sapiens) (UniProt P54132)
Test: qHTS for Inhibitors of Bloom's syndrome helicase (BLM): Helicase DNA unwinding fluorescent orthogonal confirmatory assay for SAR
Conditions: fluorescence, orthogonal confirmation; series mostly up to 55.6 µM; activity change, negative = inhibition: at the top concentration
Outline: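 Purified BLM unwound a fluorescently labelled DNA substrate at room temperature in pH 7.5 Tris buffer with 2mM ATP and 2mM MgCl2. Products were resolved on native 15% gels. Loss of single-stranded product band, normalised to no-inhibitor and no-enzyme controls, indicates inhibition.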

RecQ-like DNA helicase BLM (Homo sapiens), sequence (P54132 whole entry, looked up): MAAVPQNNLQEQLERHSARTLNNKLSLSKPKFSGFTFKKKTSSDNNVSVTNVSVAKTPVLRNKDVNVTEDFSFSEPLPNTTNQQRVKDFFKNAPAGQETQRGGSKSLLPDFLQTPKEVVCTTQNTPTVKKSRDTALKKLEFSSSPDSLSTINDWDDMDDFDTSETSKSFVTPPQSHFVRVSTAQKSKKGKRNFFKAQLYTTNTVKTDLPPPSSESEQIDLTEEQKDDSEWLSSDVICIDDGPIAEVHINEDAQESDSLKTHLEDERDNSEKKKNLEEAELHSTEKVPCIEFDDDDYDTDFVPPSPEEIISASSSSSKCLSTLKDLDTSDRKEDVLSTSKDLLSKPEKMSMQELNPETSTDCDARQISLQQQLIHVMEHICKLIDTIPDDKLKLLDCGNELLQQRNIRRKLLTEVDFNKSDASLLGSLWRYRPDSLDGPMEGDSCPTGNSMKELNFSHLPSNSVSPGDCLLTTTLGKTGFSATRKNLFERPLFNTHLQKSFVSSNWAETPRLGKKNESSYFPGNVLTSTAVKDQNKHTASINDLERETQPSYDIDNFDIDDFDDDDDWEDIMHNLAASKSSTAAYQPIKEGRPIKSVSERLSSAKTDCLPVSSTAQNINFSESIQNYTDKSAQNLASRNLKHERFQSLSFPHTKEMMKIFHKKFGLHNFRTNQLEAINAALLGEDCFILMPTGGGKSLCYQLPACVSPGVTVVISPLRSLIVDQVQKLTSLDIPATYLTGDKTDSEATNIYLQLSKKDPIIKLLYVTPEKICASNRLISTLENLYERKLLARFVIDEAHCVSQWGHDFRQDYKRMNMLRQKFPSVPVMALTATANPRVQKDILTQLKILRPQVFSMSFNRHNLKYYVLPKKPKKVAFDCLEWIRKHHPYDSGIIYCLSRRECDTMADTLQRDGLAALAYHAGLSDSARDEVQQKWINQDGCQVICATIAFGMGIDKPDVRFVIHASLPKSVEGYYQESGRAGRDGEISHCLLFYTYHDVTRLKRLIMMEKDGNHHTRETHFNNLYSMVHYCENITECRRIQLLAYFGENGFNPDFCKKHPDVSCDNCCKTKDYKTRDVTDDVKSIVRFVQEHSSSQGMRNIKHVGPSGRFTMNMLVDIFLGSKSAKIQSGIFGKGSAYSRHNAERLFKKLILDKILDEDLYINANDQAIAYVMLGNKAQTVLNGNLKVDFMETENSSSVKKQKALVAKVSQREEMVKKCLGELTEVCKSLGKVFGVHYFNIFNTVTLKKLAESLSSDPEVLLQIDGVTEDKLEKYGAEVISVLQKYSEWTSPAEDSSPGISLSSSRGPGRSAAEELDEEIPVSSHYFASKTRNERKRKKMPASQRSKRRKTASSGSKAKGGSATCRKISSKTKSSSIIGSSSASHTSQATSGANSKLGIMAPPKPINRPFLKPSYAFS

Activity change, negative = inhibition, inactive:
COc1ccc(-c2nnc(NC(=O)Nc3ccc4ccccc4c3)s2)cc1OC -6.42%
O=C(Nc1ccc(-c2nc3ccccc3[nH]2)cc1)Nc1ccc2occc2c1 -6.03%
O=C(Nc1ccc(Cl)c(Cl)c1)N1CCN(c2ccncc2)CC1 6% [at 53.6 µM]
O=C(NCc1ccccc1)Nc1nnc(-c2ccncc2)s1 -10.1%
Cc1cc(NC(=O)Nc2nnc(C3CCCCC3)s2)ccc1Br -10.8%
O=C(Nc1ccc(F)c(C(F)(F)F)c1)Nc1nc(-c2ccncc2)cs1 -3.13% [at 53.6 µM]
O=C(Nc1ccc2ccccc2c1)Nc1nnc(-c2ccc(O)cc2)s1 2.72%
O=C(Nc1ccc(Cl)c(Cl)c1)Nc1nnc(-c2ccncc2)o1 0.56%

Potency, active:
O=C(Nc1ccc2sccc2c1)Nc1nnc(-c2cccnc2)s1 10 µM
Cc1cc(NC(=O)Nc2nnc(-c3cccnc3)s2)ccc1Br 5.62 µM
N#Cc1cc(NC(=O)Nc2nnc(-c3ccncc3)s2)ccc1-c1cn[nH]c1 1.58 µM and 7.08 µM
O=C(Nc1ccc(-c2cn[nH]c2)cc1)Nc1nnc(-c2ccncc2)s1 31.6 µM
Cc1cc(NC(=O)Nc2cccc(-c3ccncc3)n2)ccc1Br 12.6 µM
O=C(Nc1ccc2ccccc2c1)Nc1nnc(-c2cccnc2)s1 10 µM
O=C(Nc1ccc(Cl)c(Cl)c1)Nc1nnc(-c2ccncc2)s1 1.58 µM
N/C(=N\c1nnc(-c2ccncc2)s1)Nc1ccc(Cl)c(Cl)c1 14.1 µM
Nc1cc(NC(=O)Nc2nnc(-c3ccncc3)s2)ccc1Cl 11.2 µM
